Bioassay records deposited in PubChem by National Center for Advancing Translational Sciences (NCATS).
NIH3T3 tox: NIH 3T3 cell cytotoxicity. NIH 3T3 viability, CellTiter-Glo ATP luminescence, 48-72 h. Potency, µM (top dose mostly 96.7 µM), for inactives: top-dose activity change, negative = cytotoxicity, most hits filed as inhibitors. 94,000 tested, 4.3% active; note: nearly all actives have a fitted effect of over 55% in size
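Viability of NIH 3T3 cells after 48 or 72 hr compound treatment at 37 °C was assessed by CellTiter-Glo, with luminescence imaged following a 10 min room-temperature step.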
HEK293 tox: cytotoxic compounds in HEK 293 cells; HEK 293 viability, ATP luminescence (CellTiter-Glo), 48-72 h; Potency, µM (highest dose often 115 µM), without a hit: at the top dose activity change, negative = cytotoxicity, usual class: inhibitors; 94,000 tested, 6.6% active; note: nearly all actives have a fitted effect of over 60% in size
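HEK 293 seeded at 250 cells/well receive compound via pintool. After 48 or 72 hr at 37 degree Celsius, 5% CO2 and 95% humidity, CellTiter-Glo is dispensed and luminescence read following 10 min at room temperature.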
hNpr1 antagonist: blocks ANP-stimulated signaling of human Npr1 receptor. HEK293 hNpr1 GloSensor cGMP, ANP-stimulated luminescence. Potency, µM (series often up to 46.3 µM), for inactives: top-dose activity change, negative = inhibition, most hits filed as inhibitors. 76,000 tested, 1.6% active. AID 1347048; calls by dose curve; note: nearly all actives have a fitted effect of over 60% in size
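HEK293 cells stably expressing human Npr1 and cGMP GloSensor pGS-40F, loaded 2 h with 2% GloSensor reagent, given compound 30 min at room temperature. Luminescence read before and 20 min after 0.1 nM hNppA.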
FLuc inh: Photinus pyralis luciferase inhibition | P08659 | 76,000 tested, 2.5% active | Potency, µM (titrated, usually from 115 µM), hits mostly inhibitors | AID 1347043 | purified P. pyralis luciferase, luminescence, biochemical; note: nearly all actives have a fitted effect of over 65% in size
Target sequence (P08659 whole entry, looked up): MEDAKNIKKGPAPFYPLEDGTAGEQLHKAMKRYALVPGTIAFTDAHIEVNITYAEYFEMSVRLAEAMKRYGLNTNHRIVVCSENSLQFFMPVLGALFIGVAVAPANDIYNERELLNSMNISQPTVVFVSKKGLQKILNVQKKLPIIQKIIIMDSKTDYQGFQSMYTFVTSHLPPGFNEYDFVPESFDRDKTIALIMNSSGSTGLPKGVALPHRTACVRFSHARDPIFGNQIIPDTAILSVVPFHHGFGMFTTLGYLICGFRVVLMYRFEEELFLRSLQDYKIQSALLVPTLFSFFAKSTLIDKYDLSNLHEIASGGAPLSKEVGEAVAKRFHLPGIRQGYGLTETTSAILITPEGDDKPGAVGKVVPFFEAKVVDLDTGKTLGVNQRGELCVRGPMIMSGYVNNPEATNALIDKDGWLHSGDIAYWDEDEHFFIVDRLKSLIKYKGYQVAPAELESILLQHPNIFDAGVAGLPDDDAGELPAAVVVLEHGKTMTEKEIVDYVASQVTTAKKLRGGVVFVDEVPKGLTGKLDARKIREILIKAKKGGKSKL
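Purified 10nM P. pyralis luciferase with 10uM D-luciferin and 10uM ATP in 50mM Tris acetate pH 7.5, 10mM Mg acetate, 0.01% Tween-20, 0.05% BSA. qHTS titration; luminescence read by CCD imager.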
* marks the source's active call; other numbers are inactive results; i = inactive; u = inconclusive; x = no result shown; [ ] = remark or other dose. In the library only some 11% were active in any assay of this set; here they are far more common. Unless noted, calls come from the whole dose curve; as a rule, active = well fitted curve in the direction sought with a large enough effect; inconclusive = small, poorly fitted or top-dose-only effect, or another doubt; inactive = no such curve, though single readings can be large; an effect the other way counts as inactive or inconclusive. % is set by controls: 0 for no effect and ±100 for the full control effect; potency is the fitted concentration of half-maximal effect.

SMILES | NIH3T3 tox | HEK293 tox | hNpr1 antagonist | FLuc inh
CNC(=O)c1cc(-c2ccccc2C(F)(F)F)nc2c1cnn2C | u | -20%[172 µM] | x | x
COc1ccc(-c2nc3c(c(-c4ccccc4)n2)CN(C(=O)c2ccccc2F)CC3)cc1 | -28% | u | -1% | i
COc1ccc(OC)c(NC(=O)c2cc(-c3ccc[nH]3)n[nH]2)c1 | 45µM* | 40µM* | -8% | u
Cc1cccc(-c2noc(-c3nc(C)no3)n2)c1 | -12% | -19% | -3% | 25µM*
O=C1c2cnc(-c3cc(F)cc(F)c3)nc2OCCN1Cc1ccccc1 | u | u | -8%[70.6 µM] | 45µM*
Cc1ccc(NC(=O)c2ccc3c(c2)N(C)C2CCCN2C3=O)cc1 (centres undefined) | i | 5% | -23% | 22µM*
CC(C)C(=O)N1Cc2ccccc2CC2(CCN(Cc3ccncc3)C2)C1 (centres undefined) | -20% | -29% | x | x
N#Cc1ccc(C(=O)N[C@@H]2CN(Cc3ccccc3)C[C@H]2CO)cc1 | 14µM* | u | 2% | i
Cc1ccc(-c2cc(N3CCCN(C(=O)C(C)Oc4ccccc4)CC3)n[nH]2)cc1C (centres undefined) | u | u | -19% | i
c1ccc(Oc2cc3c(cn2)NCCN(Cc2cnc[nH]2)C3)cc1 | -25%[138 µM] | u | -27%[70.6 µM] | i
c1ccc(-c2cc3c(cn2)NCCN(Cc2ccccn2)C3)cc1 | -19%[138 µM] | u | 1%[70.6 µM] | i
CC(C)CCNC(=O)c1ccc(-c2ccc(N3CCSCC3)nc2)cc1 | i | -28% | -7% | u
COc1ccc(-c2cn3c(n2)CO[C@@H](CNC2CCC2)C3)cc1 | -13%[138 µM] | -20%[172 µM] | 0%[70.6 µM] | 56µM*
CCc1nc(-c2c3n(c(=O)n(CC(=O)NCc4ccc(C)cc4)c2=O)CCCC3)no1 | -4% | -3% | 6% | i
O=C(NCc1ccccn1)c1ccc(-c2ccc(N3CCCCC3)nc2)cc1 | u | 22µM* | -26% | u
COc1ccccc1-c1cccc(CN2CCCC(C(=O)Nc3ccc(F)cc3)C2)c1 (centres undefined) | u | 13µM* | x | x
COc1ccccc1CN1CCNc2cc(-c3ccccc3)ncc2C1 | u | u | -3%[70.6 µM] | u
FC(F)(F)c1cc(Nc2cnc3ccc(N4CCOCC4)nn23)ccc1Cl | u | 79µM* | u | i
Cc1ccc(-c2noc([C@@H]3Cc4nc[nH]c4CN3Cc3ccc(N(C)C)cc3)n2)cc1 | 100µM* | 89µM* | u | u
C[S+](=O)([O-])NC1CCN(C(=O)c2ccc(-c3cncnc3)cc2)CC1 | -2% | 2% | x | x
O=C(Cc1ccc(F)cc1)N1CCC2(CC1)Cc1ccccc1NC2=O | -7% | 0% | u | i
Cc1cc2c(-c3ccccc3)nc(-c3c(C)noc3C)cc2[nH]1 | u | u | 5%[70.6 µM] | i
Cc1ccc(Nc2ccnc(N3CCCC(C(=O)NCC(F)(F)F)C3)n2)cc1 (centres undefined) | 35µM* | u | x | x
CN(C)c1ccc(C(=O)NCC2CCN(c3cc(-c4ccc(F)cc4)[nH]n3)CC2)cc1 | u | u | -23% | u
Cc1nn(-c2ccc(F)cc2)c(Oc2ccccc2F)c1CCC(=O)NCc1ccco1 | 35µM* | u | -19% | i
SMILES | NIH3T3 tox | HEK293 tox | hNpr1 antagonist | FLuc inh
COc1cc(OC)c(CNC(=O)c2c(C)noc2-c2cccs2)c(OC)c1 | u | 79µM* | -3% | i
CSc1ccc(-c2cccc(CN3CCC(NC(=O)Nc4ccccc4F)CC3)c2)cc1 | 13µM* | 18µM* | x | x
CC(C)CCO[C@H]1COCCN(Cc2ccccn2)C1 | -4%[174 µM] | -10%[230 µM] | 4%[70.6 µM] | i
COc1ccccc1-c1cc(C(=O)NCc2cccnc2)nn2cnnc12 | -29% | -13% | x | x
CC[C@H]1CN(S(=O)(=O)c2c(C)noc2C)CC[C@H]1CC(=O)NCc1cccc2ccccc12 | u | 22µM* | -19% | i
CCN1c2cc(C(=O)Nc3cccc(C)c3)ccc2C(=O)N2CCCC21 (centres undefined) | u | u | 6% | i
CCN1CCN(CCNC(=O)Cc2cccn2-c2ccc(C)cc2)CC1 | 5% | 3% | 4% | i
Cc1noc(-c2ccc(S(=O)(=O)N3C[C@H](C4CC4)[C@@H](N)C3)o2)c1C | u | u | 1% | i
CC1=Nc2cc(C(=O)NCCCN(C)C)ccc2Sc2ccc(F)cc21 | u | 50µM* | 2% | i
COc1ccc(NC(=O)c2cccc3c2CCN3C(=O)c2ccc(F)cc2)cc1OC | 2% | -2% | -30% | u
CCc1nc2c(c(-c3ccc(Cl)cc3)n1)CN(C(=O)c1ccc(C(F)(F)F)cc1)CC2 | u | u | 5% | i
CC(=O)Nc1ccc(CN2CCN(c3cc(Cl)ncn3)C(=O)C2)cc1 | 35µM* | 10µM* | 22% | i
O=C(CCc1c[nH]c2ccccc12)N1CCC(Cc2nc(-c3ccncc3)n[nH]2)CC1 | u | -29% | x | x
N#Cc1cccc(-c2ncc3c(n2)OCCN(Cc2ccc(F)cc2F)C3=O)c1 | i | u | -26%[70.6 µM] | i
O=C(c1cc2n(n1)CC(c1ccc(Br)cc1)OC2)N1CCOCC1 (centres undefined) | 40µM* | 28µM* | -11% | i
O=[S+]([O-])(c1ccccc1)N1CCN(Cc2ccccc2-c2ccccc2F)CC1 | u | 22µM* | x | x
COc1ccccc1-c1ccc2c(C(=O)N3CCN(c4ncccn4)CC3)nn(C)c2n1 | -18% | u | x | x
Cc1ccccc1CN1CCC2(Cc3ccccc3CNC2=O)C1 (centres undefined) | -12% | u | x | x
COc1ccc(CCNC(=O)c2ccc3nnc(-c4ccc(OC(F)(F)F)cc4)n3c2)cc1 | -8% | u | x | x
O=C(CCc1c[nH]c2ccccc12)N1CCC[C@H]1c1nc(-c2ccc(F)cc2)n[nH]1 | u | 40µM* | x | x
COc1ccc2c(c1)C(COCc1ccc(C(=O)O)cc1)=CC(C)(C)CO2 | u | i | x | x
CC(C)NC(=O)c1ccc2nnc(-c3cncc(Cl)c3)n2c1 | -10%[138 µM] | i | x | x
COc1ccc(C(=O)N2CC(Oc3ccccc3-c3nc(-c4ccccc4)no3)C2)cc1 | 32µM* | 28µM* | -17% | u
